# A number with no mark means an inactive call. Records with an inconclusive call do not appear. Entries that show only a call come without a potency. The source made the active and inactive calls. Unless noted, calls follow the shape of the full dose curve.
# Columns and labels:
# [1] = Nuclear factor erythroid 2-related factor 2/antioxidant responsive element (Nrf2/ARE) small molecule agonists: luciferase reporter gene qHTS assay in human keratinocytes (AID 1919969); also: nearly all actives have a fitted effect of over 35% in size; also: potency is read from the fitted curve at half-maximal effect
# [2] = molecular target: Gonadotropin-releasing hormone receptor (Homo sapiens) (UniProt P30968); assay: Human gonadotropin-releasing hormone receptor (GnRHR) small molecule agonists, calcium flux assay in GnRHR-HEK293 cells (AID 1920063); also: nearly all actives have a fitted effect of over 35% in size
# Gonadotropin-releasing hormone receptor (Homo sapiens), sequence (P30968 whole entry, looked up): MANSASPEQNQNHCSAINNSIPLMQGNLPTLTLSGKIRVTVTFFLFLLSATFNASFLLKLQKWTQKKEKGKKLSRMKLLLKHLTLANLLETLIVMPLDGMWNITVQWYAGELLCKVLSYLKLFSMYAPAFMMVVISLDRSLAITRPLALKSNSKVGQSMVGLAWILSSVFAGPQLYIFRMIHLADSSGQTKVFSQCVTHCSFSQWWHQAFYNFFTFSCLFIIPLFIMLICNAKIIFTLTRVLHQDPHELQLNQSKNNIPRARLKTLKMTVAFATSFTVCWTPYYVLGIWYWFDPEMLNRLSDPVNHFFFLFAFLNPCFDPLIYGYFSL
# Procedure, shortened: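 Agonist mode: compounds at 15 concentrations, in triplicate, went onto calcium dye-loaded GnRHR-HEK293 cells. Intracellular calcium was then followed as 480/540 nm fluorescence at 1 s intervals over 3 min.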
# [3] = molecular target: KiSS-1 receptor (Homo sapiens) (UniProt Q969F8); assay: Human kisspeptin (KISS1R) small molecule agonists, calcium flux assay in KISS1R-HEK293 cells (AID 1920064; active = well fitted activation curve with a large enough effect in the repeat runs)
# KiSS-1 receptor (Homo sapiens), sequence (Q969F8 whole entry, looked up): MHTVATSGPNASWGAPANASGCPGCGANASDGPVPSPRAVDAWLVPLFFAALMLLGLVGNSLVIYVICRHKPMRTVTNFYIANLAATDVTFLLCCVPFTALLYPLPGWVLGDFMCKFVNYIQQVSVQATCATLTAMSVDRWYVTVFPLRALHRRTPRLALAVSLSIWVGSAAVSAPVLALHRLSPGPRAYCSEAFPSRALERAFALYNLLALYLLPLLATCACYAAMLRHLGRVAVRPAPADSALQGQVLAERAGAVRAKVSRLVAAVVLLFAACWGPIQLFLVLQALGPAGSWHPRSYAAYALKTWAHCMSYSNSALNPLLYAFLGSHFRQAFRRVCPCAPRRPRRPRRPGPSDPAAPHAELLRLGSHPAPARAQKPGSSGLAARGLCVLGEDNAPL
# Procedure, shortened: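 Agonist mode: intracellular calcium rise tracked at 1 s intervals over 3 min (480/540 nm) immediately after compound addition to dye-loaded KISS1R-HEK293 stable cells. Each compound tested at 15 concentrations in triplicate.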
# [4] = G protein-coupled receptor (GPCR) small molecule agonists, calcium flux assay: HEK293 wild type cell line counter screen (AID 1920065)
# Procedure, shortened: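 Calcium flux counter screen: compound added in agonist mode at 15 concentrations in triplicate to dye-loaded parental HEK293 cells. Fluorescence (480/540) read kinetically for 3 min; ATP served as positive control.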
# [5] = p53 small molecule agonists, cell-based qHTS assay with rat liver microsomes (AID 1963578)
# Procedure, shortened: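 p53RE-bla cells, 4,000/well, pre-incubated 5 h, then given compounds plus rat liver microsomes (0.5 mg/mL final) and NADPH (0.5 mg/mL final). Incubation 16 h at 37 C; beta-lactamase reporter read by LiveBLAzer fluorescence after 2 h at room temperature.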
# [6] = p53 small molecule agonists, cell-based qHTS assay with human liver microsomes: qHTS cell viability counter screen (AID 1963579); also: nearly all actives have a fitted effect of over 45% in size
# Procedure, shortened: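 p53RE-bla cells, 4,000/well, dosed 5 hours after plating, with human liver microsomes (0.5 mg/mL final) plus NADPH (0.5 mg/mL final), 16 hours at 37 C. Viability read as CellTiter-Glo luminescence after 30 min at room temperature.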
# [7] = p53 small molecule agonists, cell-based qHTS assay: qHTS cell viability counter screen (AID 1963581); also: nearly all actives have a fitted effect of over 45% in size
# Procedure, shortened: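 Counter screen read by CellTiter-Glo luminescence (ATP content, 30 min at room temperature), run in the same wells as the beta-lactamase reporter read. HCT-116 p53RE-bla cells saw compounds for 16 h at 37 C.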
# [8] = p53 small molecule agonists, cell-based qHTS assay (AID 1963582; active = well fitted activation curve with a large enough effect in the signal ratio in the repeat runs, not every such curve was filed as active; the % refers to the signal ratio)
# Procedure, shortened: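 Read-out is beta-lactamase FRET fluorescence after 2 h at room temperature with LiveBLAzer B/G substrate. p53 response element-bla cells were treated 16 h at 37 C with compounds in DMSO, added 5 h after seeding.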
# [9] = molecular target: 5-hydroxytryptamine receptor 2A (Homo sapiens) (UniProt P28223); assay: 5-hydroxytryptamine receptor 2A (HTR2A) small molecule antagonists, cell-based qHTS assay (AID 1963586); also: nearly all actives have a fitted effect of over 45% in size; also: potency is read from the fitted curve at half-maximal effect
# 5-hydroxytryptamine receptor 2A (Homo sapiens), sequence (P28223 whole entry, looked up): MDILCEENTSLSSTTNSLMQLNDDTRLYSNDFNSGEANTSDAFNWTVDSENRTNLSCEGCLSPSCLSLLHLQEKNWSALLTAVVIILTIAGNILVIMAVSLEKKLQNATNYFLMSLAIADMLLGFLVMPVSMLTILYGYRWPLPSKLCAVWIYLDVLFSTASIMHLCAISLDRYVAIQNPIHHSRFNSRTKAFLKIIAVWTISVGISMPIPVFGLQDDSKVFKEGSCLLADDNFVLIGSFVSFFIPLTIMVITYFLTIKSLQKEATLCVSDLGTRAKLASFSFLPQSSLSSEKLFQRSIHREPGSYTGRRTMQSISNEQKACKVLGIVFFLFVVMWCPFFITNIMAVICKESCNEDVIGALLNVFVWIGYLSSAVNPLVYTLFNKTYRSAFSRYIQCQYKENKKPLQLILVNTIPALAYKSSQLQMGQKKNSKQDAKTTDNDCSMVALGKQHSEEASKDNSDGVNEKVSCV
# Procedure, shortened: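 CHO cells stably expressing human HTR2A were plated for 18 h at 37 C, then loaded with calcium dye for 1 h. Compounds were preincubated 5 min at room temperature before DOI (4 nM solution) was added. Kinetic fluorescence was read for 3 min.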
# [10] = molecular target: 5-hydroxytryptamine receptor 2A (Homo sapiens) (UniProt P28223); assay: 5-hydroxytryptamine receptor 2A (HTR2A) small molecule agonists, cell-based qHTS assay (AID 1963587); also: nearly all actives have a fitted effect of over 30% in size
# Procedure, shortened: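 Kinetic calcium-flux fluorescence (2 min, 1 sec intervals) after compound addition in agonist mode. HTR2A-CHO cells were cultured 18 h, then dye-loaded 1 h at 37 C.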
# [11] = molecular target: Muscarinic acetylcholine receptor M1 (Homo sapiens) (UniProt P11229); assay: Cholinergic receptor muscarinic 1 (CHRM1) small molecule antagonists, cell-based qHTS assay (AID 1963588); also: nearly all actives have a fitted effect of over 40% in size; also: potency is read from the fitted curve at half-maximal effect
# Muscarinic acetylcholine receptor M1 (Homo sapiens), sequence (P11229 whole entry, looked up): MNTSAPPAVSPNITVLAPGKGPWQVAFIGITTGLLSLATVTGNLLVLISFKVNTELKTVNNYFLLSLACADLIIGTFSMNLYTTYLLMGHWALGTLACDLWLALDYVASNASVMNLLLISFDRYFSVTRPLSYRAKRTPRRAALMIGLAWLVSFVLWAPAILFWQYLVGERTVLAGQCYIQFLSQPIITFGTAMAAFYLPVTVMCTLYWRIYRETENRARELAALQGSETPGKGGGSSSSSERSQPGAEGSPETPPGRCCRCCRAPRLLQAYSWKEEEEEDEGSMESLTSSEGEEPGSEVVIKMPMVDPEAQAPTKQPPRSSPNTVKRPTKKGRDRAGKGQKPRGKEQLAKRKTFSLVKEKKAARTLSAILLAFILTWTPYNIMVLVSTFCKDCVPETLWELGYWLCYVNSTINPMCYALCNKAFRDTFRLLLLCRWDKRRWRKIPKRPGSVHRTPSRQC
# Procedure, shortened: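 Compounds were tested at 15 concentrations in three independent runs. Dye-loaded CHRM1-CHO cells were exposed 5 min at room temperature before stimulation by acetylcholine added at 50nM. Intracellular calcium was read kinetically on FDSS for 3 min.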
# [12] = molecular target: Muscarinic acetylcholine receptor M1 (Homo sapiens) (UniProt P11229); assay: Cholinergic receptor muscarinic 1 (CHRM1) small molecule agonists, cell-based qHTS assay (AID 1963589); also: nearly all actives have a fitted effect of over 35% in size
# Procedure, shortened: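 Agonist-mode calcium-flux screen: compounds at 15 concentrations, three independent runs, were pin-transferred onto dye-loaded human CHRM1-CHO cells. Fluorescence was then recorded kinetically every second over minutes.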
# [13] = molecular target: Beta-2 adrenergic receptor (Homo sapiens) (UniProt P07550); assay: Adrenergic beta2 receptor (ADRB2) small molecule antagonists, cell-based qHTS assay (AID 1963592); also: series mostly up to about 92 µM; nearly all actives have a fitted effect of over 50% in size
# Beta-2 adrenergic receptor (Homo sapiens), sequence (P07550 whole entry, looked up): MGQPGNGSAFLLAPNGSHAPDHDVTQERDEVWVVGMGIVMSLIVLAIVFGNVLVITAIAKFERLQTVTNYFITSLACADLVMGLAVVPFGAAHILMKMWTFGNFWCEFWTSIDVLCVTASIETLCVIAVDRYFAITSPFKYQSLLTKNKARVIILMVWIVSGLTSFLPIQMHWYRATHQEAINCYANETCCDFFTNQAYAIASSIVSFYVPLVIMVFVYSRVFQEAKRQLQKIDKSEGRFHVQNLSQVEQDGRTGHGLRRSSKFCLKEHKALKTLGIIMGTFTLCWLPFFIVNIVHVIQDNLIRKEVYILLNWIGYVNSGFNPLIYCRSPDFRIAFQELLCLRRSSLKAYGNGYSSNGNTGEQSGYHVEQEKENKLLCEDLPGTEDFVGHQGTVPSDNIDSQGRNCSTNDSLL
# Procedure, shortened: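 Assay format: CHO-ADRB2 cells, 18-20hr seeding at 37C/5% CO2, then compound plus 1nM isoproterenol agonist mix for 0.5hr RT. Homogeneous time-resolved fluorescence cAMP detection after 1hr, expressed as 665/615 nm ratio.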
# [14] = molecular target: Beta-2 adrenergic receptor (Homo sapiens) (UniProt P07550); assay: Adrenergic beta2 receptor (ADRB2) small molecule agonists, cell-based qHTS assay (AID 1963593);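 also: CHO cells stably overexpressing human ADRB2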
# Procedure, shortened: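 CHO cells stably over-expressing ADRB2 were plated overnight at 37C, then dosed with compounds plus a stimulation mix containing 100uM IBMX and 25uM Ro-20-1724 for 0.5hr at room temperature. cAMP was measured by HTRF competition, 1hr.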
# [15] = molecular target: D(2) dopamine receptor (Homo sapiens) (UniProt P14416); assay: Dopamine D2 receptor (DRD2) small molecule agonists, cell-based qHTS assay (AID 1963594); also: nearly all actives have a fitted effect of over 35% in size
# D(2) dopamine receptor (Homo sapiens), sequence (P14416 whole entry, looked up): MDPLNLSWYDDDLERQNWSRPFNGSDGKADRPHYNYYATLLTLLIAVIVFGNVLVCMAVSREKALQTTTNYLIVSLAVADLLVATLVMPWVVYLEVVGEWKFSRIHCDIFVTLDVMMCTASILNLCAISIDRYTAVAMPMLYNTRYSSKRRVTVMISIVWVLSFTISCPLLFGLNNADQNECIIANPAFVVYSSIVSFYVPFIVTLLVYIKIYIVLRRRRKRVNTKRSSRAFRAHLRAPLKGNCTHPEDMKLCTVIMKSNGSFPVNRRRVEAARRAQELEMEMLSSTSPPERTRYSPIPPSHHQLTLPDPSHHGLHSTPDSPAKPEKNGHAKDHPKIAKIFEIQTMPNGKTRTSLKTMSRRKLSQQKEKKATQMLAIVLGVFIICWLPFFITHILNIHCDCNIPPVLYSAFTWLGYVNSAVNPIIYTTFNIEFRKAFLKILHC
# Procedure, shortened: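 cAMP accumulation in DRD2-HEK293 cells measured by HTRF after 1 h detection; compounds added 10 min before NKH477 (200nM […]) forskolin-analogue stimulation, 30 min at room temperature, with Ro20-1724 present at 0.1 mM final.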
# [16] = molecular target: D(2) dopamine receptor (Homo sapiens) (UniProt P14416); assay: Dopamine D2 receptor (DRD2) small molecule antagonists, cell-based qHTS assay (AID 1963595; active = well fitted inhibition curve with a large enough effect in the signal ratio in the repeat runs, with a control signal flat; the % refers to the signal ratio)
# Procedure, shortened: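 In this cell-based antagonist screen, compounds act for 10 min at room temperature before a 30 min challenge with 12 nM quinpirole and 200 nM NKH477. cAMP is quantified by HTRF competition in DRD2-HEK293 cells containing 0.1 mM Ro20-1724.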
# [17] = p53 small molecule agonists, cell-based qHTS assay with rat liver microsomes: qHTS cell viability counter screen (AID 1963580); also: nearly all actives have a fitted effect of over 45% in size
# Procedure, shortened: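 Rat liver microsome (0.5 mg/mL final) and NADPH (0.5 mg/mL final) co-incubation with compounds for 16 h at 37 C on HCT-116 p53RE-bla cells; cytotoxicity taken from intracellular ATP luminescence.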
# [18] = cAMP Responsive Elements (CRE) small molecule agonists, cell-based qHTS assay (AID 1963590)
# Procedure, shortened: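 Agonist mode: compound added to CRE-bla HEK 293T cells (2,000/well, 18 h after plating) for 3 h at 37 C/5% CO2. Reporter activity detected via FRET beta-lactamase substrate, 2 h room-temperature loading.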
# [19] = cAMP Responsive Elements (CRE) small molecule antagonists, cell-based qHTS assay (AID 1963591; active = well fitted inhibition curve with a large enough effect in the signal ratio in the repeat runs, not every such curve was filed as active; the % refers to the signal ratio; also: potency is read from the fitted curve at half-maximal effect)
# Procedure, shortened: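 Antagonist mode: compounds are added alongside the adenylyl cyclase activator NKH477 (0.25 uM final) to CRE-bla HEK293T cells for 3 h. LiveBLAzer FRET substrate, 2 h at room temperature, reports bla expression.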
smiles,measurement,setting,value
CC1C2CC(CC2C2CCCC(O)C2)C1(C)C (configuration not stated),Potency,[1],inactive
same,Potency,[2],inactive
same,Potency,[3],inactive
same,Potency,[4],inactive
same,Potency,[5],inactive
same,Potency,[6],inactive
same,Potency,[7],inactive
same,Potency,[8],inactive
same,Potency,[9],inactive
same,Potency,[10],inactive
same,Potency,[11],inactive
same,Potency,[12],inactive
same,Potency,[13],inactive
same,Potency,[14],inactive
same,Potency,[15],inactive
same,Potency,[16],inactive
O=S1(=O)CCCC1,Potency,[1],inactive
same,Potency,[2],inactive
same,Potency,[3],inactive
same,Potency,[4],inactive
same,Potency,[6],inactive
same,Potency,[17],inactive
same,Potency,[7],inactive
same,Potency,[9],inactive
same,Potency,[10],inactive
same,Potency,[11],inactive
same,Potency,[12],inactive
same,Potency,[18],inactive
same,Potency,[19],inactive
same,Potency,[13],inactive
same,Potency,[14],inactive
same,Potency,[15],inactive
same,Potency,[16],inactive
CNC(=S)NC,Potency,[1],inactive
same,Potency,[2],inactive
same,Potency,[3],inactive
same,Potency,[4],inactive
same,Potency,[5],inactive
same,Potency,[6],inactive
same,Potency,[17],inactive
same,Potency,[9],inactive
same,Potency,[10],inactive
same,Potency,[11],inactive
same,Potency,[12],inactive
same,Potency,[13],inactive
same,Potency,[14],inactive
same,Potency,[15],inactive
same,Potency,[16],inactive
Clc1ccc2nsnc2c1NC1=NCCN1,Potency,[1],inactive
same,Potency,[2],inactive
same,Potency,[3],inactive
same,Potency,[4],inactive
same,Potency,[5],inactive
same,Potency,[17],inactive
same,Potency,[7],inactive
same,Potency,[8],inactive
same,Potency,[9],inactive
same,Potency,[10],inactive
same,Potency,[11],inactive
same,Potency,[12],inactive
same,Potency,[18],inactive
same,Potency,[13],inactive
same,Potency,[14],inactive
same,Potency,[15],inactive
same,Potency,[16],inactive
COc1cc(OC)c2ccc(=O)oc2c1,Potency,[1],inactive
same,Potency,[2],inactive
same,Potency,[3],inactive
same,Potency,[4],inactive
same,Potency,[6],inactive
same,Potency,[17],inactive
same,Potency,[7],inactive
same,Potency,[9],inactive
same,Potency,[10],inactive
same,Potency,[11],inactive
same,Potency,[12],inactive
same,Potency,[19],inactive
same,Potency,[13],inactive
same,Potency,[15],inactive
same,Potency,[16],inactive
Brc1cc(Br)c(Oc2cc(Br)c(Br)cc2Br)cc1Br,Potency,[1],inactive
same,Potency,[2],inactive
same,Potency,[3],inactive
same,Potency,[4],inactive
same,Potency,[6],inactive
same,Potency,[17],inactive
same,Potency,[7],inactive
same,Potency,[9],inactive
same,Potency,[10],inactive
same,Potency,[11],inactive
same,Potency,[12],inactive
same,Potency,[18],inactive
same,Potency,[19],inactive
same,Potency,[13],inactive
same,Potency,[15],inactive
same,Potency,[16],inactive
CN(C)C(C)(C)CO,Potency,[1],inactive
same,Potency,[2],inactive
same,Potency,[3],inactive
same,Potency,[4],inactive
same,Potency,[6],inactive
same,Potency,[17],inactive
same,Potency,[7],inactive
same,Potency,[9],inactive
same,Potency,[10],inactive
same,Potency,[11],inactive
same,Potency,[12],inactive
same,Potency,[19],inactive
same,Potency,[13],inactive
same,Potency,[14],inactive
same,Potency,[15],inactive
same,Potency,[16],inactive
CCOC(=O)COc1ccc2c(C)c(CCN(CC)CC)c(=O)oc2c1Cl,Potency,[1],inactive
same,Potency,[2],inactive
same,Potency,[3],inactive
same,Potency,[4],inactive
same,Potency,[5],inactive
same,Potency,[6],inactive
same,Potency,[17],inactive
same,Potency,[8],inactive
same,Potency,[9],inactive
same,Potency,[10],inactive
same,Potency,[11],2.59 µM (active)
same,Potency,[12],inactive
same,Potency,[13],inactive
same,Potency,[16],inactive
Nc1c(I)cc(I)c(C(=O)N(CCC(=O)O)c2ccccc2)c1I,Potency,[1],inactive
same,Potency,[2],inactive
same,Potency,[3],inactive
same,Potency,[4],inactive
same,Potency,[5],inactive
same,Potency,[6],inactive
same,Potency,[17],inactive
same,Potency,[8],inactive
same,Potency,[9],inactive
same,Potency,[11],inactive
same,Potency,[18],inactive
same,Potency,[19],inactive
same,Potency,[13],inactive
same,Potency,[14],inactive
same,Potency,[15],inactive
COC=O,"activity, positive = activation",[1],-9.06% [at 8.39 µM]
same,activity change,[2],"-1.66% [at 5.22 µM, active compounds read high]"
same,activation,[3],-0.791% [at 6.97 µM]
same,activation,[4],2.54% [at 5.23 µM]
same,"activity change, negative = cytotoxicity",[6],-1.32% [at 5.99 µM]
same,"activity change, negative = cytotoxicity",[17],1.32% [at 5.99 µM]
same,"activity change, negative = cytotoxicity",[7],-1.7% [at 5.99 µM]
same,Potency,[9],3.09 µM (active)
same,activation,[10],-0.022% [at 7.02 µM]
same,"activity, negative = inhibition",[11],1.52% [at 5.58 µM]
same,activation,[12],-0.541% [at 6.97 µM]
same,activation,[18],-0.656% [at 8.39 µM]
same,"activity change, negative = inhibition",[19],12.8% [at 8.39 µM]
same,"activity change, negative = inhibition",[13],14.4% [at 8.39 µM]
same,activation,[15],-14.1% [at 8.39 µM]
same,"activity change, negative = inhibition",[16],-12.2% [at 8.38 µM]
CNCc1ccc(NC(=O)c2c[nH]c3c2C(=O)CCC3)cc1,Potency,[1],inactive
same,Potency,[2],inactive
same,Potency,[3],inactive
same,Potency,[4],inactive
same,Potency,[5],inactive
same,Potency,[6],inactive
same,Potency,[17],inactive
same,Potency,[8],inactive
same,Potency,[9],inactive
same,Potency,[10],inactive
same,Potency,[12],inactive
same,Potency,[18],inactive
same,Potency,[19],inactive
same,Potency,[13],inactive
same,Potency,[16],inactive
CCN(CC)CCOc1ccc2c(c1)C(=O)c1cc(OCCN(CC)CC)ccc1-2,Potency,[1],33.5 µM (active)
same,Potency,[2],inactive
same,Potency,[3],inactive
same,Potency,[4],inactive
same,Potency,[6],inactive
same,Potency,[17],inactive
same,Potency,[7],inactive
same,Potency,[9],inactive
same,Potency,[10],inactive
same,Potency,[11],inactive
same,Potency,[12],inactive
same,Potency,[18],inactive
same,Potency,[19],29.8 µM (active)
S=C(S)NCCNC(=S)S,Potency,[1],inactive
same,Potency,[2],inactive
same,Potency,[3],inactive
same,Potency,[4],inactive
same,Potency,[6],inactive
same,Potency,[17],inactive
same,Potency,[7],inactive
same,Potency,[9],inactive
same,Potency,[10],inactive
same,Potency,[11],inactive
same,Potency,[12],inactive
same,Potency,[18],inactive
same,Potency,[19],inactive
same,Potency,[13],inactive
same,Potency,[14],inactive
same,Potency,[15],inactive
same,Potency,[16],inactive

# — PubChem BioAssay (Tox21)
